Results on 40 compounds are retold here after ChEMBL document CHEMBL3988442, “University of Dundee, Small-Polar-MMV Screening Library” (2021).

The target of this experiment is T1, Tyrosyl-tRNA synthetase, putative (Trypanosoma cruzi (strain CL Brener)) (UniProt Q4DSP6).
T1 sequence (whole entry): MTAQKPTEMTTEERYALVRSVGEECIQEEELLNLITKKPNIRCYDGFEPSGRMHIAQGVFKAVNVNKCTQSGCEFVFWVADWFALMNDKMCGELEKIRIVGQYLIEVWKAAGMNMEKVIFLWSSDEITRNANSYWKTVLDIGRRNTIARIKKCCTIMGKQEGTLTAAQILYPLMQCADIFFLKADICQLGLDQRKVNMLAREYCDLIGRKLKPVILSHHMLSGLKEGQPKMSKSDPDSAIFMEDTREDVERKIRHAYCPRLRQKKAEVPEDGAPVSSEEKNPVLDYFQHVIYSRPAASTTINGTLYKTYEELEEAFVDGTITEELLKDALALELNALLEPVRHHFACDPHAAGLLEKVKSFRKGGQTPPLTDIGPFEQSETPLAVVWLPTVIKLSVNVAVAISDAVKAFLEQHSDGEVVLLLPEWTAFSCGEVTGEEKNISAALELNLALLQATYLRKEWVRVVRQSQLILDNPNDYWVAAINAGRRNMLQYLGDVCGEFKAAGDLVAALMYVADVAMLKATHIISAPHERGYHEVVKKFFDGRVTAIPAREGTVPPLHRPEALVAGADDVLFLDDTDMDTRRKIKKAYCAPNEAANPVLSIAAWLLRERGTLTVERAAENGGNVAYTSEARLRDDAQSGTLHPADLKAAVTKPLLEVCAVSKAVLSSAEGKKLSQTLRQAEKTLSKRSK
Put plainly: Trypanosoma cruzi tyrosyl tRNA synthetase (TcYRS) SOP. Format: functional. Details: scale not given: direction of the effect not stated beside the values. As to conditions: 30 µM.
As to `CC(C)(C)c1n[nH]c(C2CN(C(=O)c3cc(Cl)c[nH]3)CCO2)n1` (stereo not given), the Percent Effect came to 15.6%.

`Cc1nn(CC(C)C)c(N(C)C)c1CNCc1cc2ccccc2[nH]1`: the Percent Effect turned out to be 16.1%.

In the case of `Cc1ccc(CN2C[C@@H]3COC[C@H](NS(C)(=O)=O)[C@@H]3C2)o1`, the Percent Effect stood at 15%.

Consider `CC(=O)Nc1nc(C2CCN(C(C)=O)CC2)cs1`, for which the Percent Effect was 6.41%.

Take `COCC(=O)N1Cc2cn(C)nc2C(COc2cccnc2)C1` (stereo not given): the Percent Effect turned out to be 6.41%.

As for `O=C(COCc1nc(-c2ccncc2)no1)N1CCCC1`, the Percent Effect turned out to be 13.6%.

On to `CCOC(=O)c1sc(NC(=O)CN(C)S(C)(=O)=O)c(C#N)c1C`, for which the Percent Effect was 14.1%.

As to `Cc1ccc([C@]2(O)CC[C@H]3CN(Cc4cc(C)c(O)c(C)c4)C[C@H]32)nc1`, the Percent Effect turned out to be 6.49%.

`O=C(C1=CCCC1)N1CCO[C@H]2[C@@H](OCC3CC3)CC[C@@H]21`: the Percent Effect came out at 22.5%.

On to `Cc1nc(C)n(CC2CCCN2CC(=O)NCc2ccco2)n1` (stereo not given), for which the Percent Effect was -2.5%.

In the case of `CCOC(=O)NC(C(=O)NCc1ccc(N2CCCCC2)nc1)C(C)C` (stereo not given), the Percent Effect was 16.1%.

Consider `Cc1cc(NC(=O)c2nc(N3CCCC3)ncc2Cl)nc(C(C)C)n1`, for which the Percent Effect is 8.54%.

`CC(C)c1nc(C(=O)N2CCOCC2CC(=O)c2ccco2)c[nH]1` (stereo not given): the Percent Effect turned out to be 0%.

As to `OC1CCN(Cc2c(C3CCCNC3)[nH]c3ncccc23)CC1` (stereo not given), the Percent Effect was 9.09%.

Take `CS(=O)(=O)CCC(=O)Nc1cnn(-c2ccccc2Cl)c1`: the Percent Effect worked out at 18.3%.

Take `CC(C)CN1CCN(Cc2nc3ccccc3[nH]2)[C@H]2CS(=O)(=O)C[C@H]21`: the Percent Effect is 23.5%.

On to `O=C(Cn1cnc(NC(=O)CC2CCCC2)n1)NCc1ccccc1`, for which the Percent Effect stood at 17.1%.

As for `CN(Cc1ccco1)C(=O)[C@H]1CSCN1C(=O)OC(C)(C)C`, the Percent Effect came to 13.6%.

With `O=C1CN(Cc2nnc(-c3ccccc3Br)o2)CCN1`, the Percent Effect was determined as 7.69%.

For `CC(C)c1nnc2n1CCN(C(=O)CN1CCc3sccc3C1)C2`, the Percent Effect was found to be 7.32%.

Turning to `Cn1nccc1C1CCN(Cc2csc(-c3ncccn3)n2)CC1`, the Percent Effect turned out to be 28.1%.

For `COCc1cnc2n1CCN(Cc1cccnc1)C2C` (stereo not given), the Percent Effect stood at 5%.

As to `Cc1ccccc1CS(=O)(=O)CC(=O)NC1CCCCNC1=O` (stereo not given), the Percent Effect stood at 21.9%.

Regarding `O=C(Nc1cccc(OCc2cccc(F)c2)c1)C1COCCO1` (stereo not given), the Percent Effect was -11.1%.

On to `Cn1cnnc1C1CCCN(C(=O)NCc2cc[nH]n2)C1` (stereo not given), for which the Percent Effect turned out to be 18.5%.

For `CS(=O)(=O)NC1CCc2c(ccc(=O)n2CC2CC2)C1` (stereo not given), the Percent Effect came to 14.1%.

Take `COc1ccc(Cl)cc1NCC(=O)NCCc1ccccn1`: the Percent Effect was 1.24%.

In the case of `CC(C)n1ccnc1CN1CCCN(C(=O)COC2CCCC2)CC1`, the Percent Effect is 2.53%.

As for `COc1cc(C(=O)N(C2CC2)C2CC(=O)NC2=O)ccc1C` (stereo not given), the Percent Effect amounted to 11.4%.

In the case of `O=C(Nc1ccnc(OC2CCOC2)c1)C1CCC1` (stereo not given), the Percent Effect is -5.13%.

As for `Cc1ncccc1Oc1nccnc1C1CCN(C(C)C)CC1`, the Percent Effect was determined as 9.09%.

Regarding `Cc1cnn(CC2CCCN2C(=O)c2cn(-c3ccccc3)nc2C)c1` (stereo not given), the Percent Effect was found to be 11.1%.

As for `O=C(Cc1ccccn1)N1CCN(C(=O)c2cccc3[nH]ncc23)CC1`, the Percent Effect was determined as 5.06%.

Consider `Cc1nc2n(n1)CC(NCc1cc(Cl)c3c(c1)OCCCO3)CC2` (stereo not given), for which the Percent Effect was determined as 25.9%.

As to `Cn1cnc2c1CCN(Cc1nc(Cc3ccccc3)no1)C2`, the Percent Effect was 6.17%.

Consider `Cc1cnc(CN2CCOC(Cn3nc(C)nc3C)C2)cn1` (stereo not given), for which the Percent Effect was 24.1%.

Consider `CCN1CCC(c2nc3ccc(NC(C)C)cn3n2)CC1`, for which the Percent Effect was determined as 11%.

For `NC(=O)N1CCC2(CCN(Cc3cccc(F)c3)CC2)CC1`, the Percent Effect is 11.1%.

`O=C(N[C@@H]1CCNC[C@H]1O)c1ccc(F)c(Cl)c1`: the Percent Effect stood at 9.76%.

For `Cc1cnn(CCCNC(=O)N2CCCCC(N3CCCC3)C2)c1` (stereo not given), the Percent Effect was 19.5%.
